Compound activity as filed in PubChem.
Efflux pump inh: inhibitors of Candida efflux pumps in yeast, primary screen, S. cerevisiae, Nile Red, multiplex | S. cerevisiae Candida pump triplex | inhibition, % at 10 µM | 330,000 tested, 0.44% active | AID 485275, 2010;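 active = plate passing quality check with inhibition over a set limit, or well fluorescence over plate mean plus 4 SD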;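 note: Nile Red retained in pooled yeast measured as flow cytometry median fluorescence; 0% = buffer negative control and 100% = Enniatin B positive control; higher means more Nile Red kept so more efflux inhibition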
ALR H2O2 inh: inhibitors of human ALR sulfhydryl oxidase, primary screen, biochemical, H2O2 detection, HRP-luminol luminescence, single point | FAD-linked sulfhydryl oxidase ALR (Homo sapiens), P55789 | purified ALR, DTT oxidation | inhibition, % (test concentration not listed) | 290,000 tested, 3.8% active;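 active = mean replicate inhibition above about 79%, with every replicate also reaching it, limit read from the data; inconclusive = only one of the two criteria met; inactive = mean below limit and not every replicate reaching it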
PABP polyA inh: PABP poly(A) RNA binding inhibitors, primary screen, biochemical, fluorescence polarization, uHTS; Polyadenylate-binding protein 1 (Homo sapiens), P11940; inhibition, % at 35 µM; 290,000 tested, 1% active;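 note: calls also rest on retests at 20 µM and on dose response follow-up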
eIF4H inh: human eIF4H binding inhibitors, primary screen, translation initiation inhibitor project, biochemical, uHTS, fluorescence polarization; Eukaryotic translation initiation factor 4H (Homo sapiens), Q15056; eIF4H fluorescence polarization binding assay; inhibition, % at 35 µM; 290,000 tested, 0.94% active; AID 2012, 2009;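 note: calls also rest on retests at 20 µM and on dose response follow-up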
MLLE-PAM2 inh: inhibitors of PABP1 MLLE–PAM2 peptide binding, primary screen, biochemical, fluorescence polarization, FITC-PAM2, GST-MLLE; Polyadenylate-binding protein 1 (Homo sapiens), P11940; inhibition, % at 20 µM; 360,000 tested, 0.36% active; AID 588489, 2011; in the data active = inhibition above about 35%, passing the limit was not always enough;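 note: plate controls were DMSO wells with GST-MLLE for no effect and wells lacking GST-MLLE protein for full effect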
UBC9 SUMO inh: inhibitors of in vitro SUMOylation cascade, primary screen, biochemical, HTRF, uHTS; SUMO-conjugating enzyme UBC9 (Homo sapiens), P63279; HTRF SUMOylation assay, SAE1/SAE2 + UBC9; inhibition, % at 35 µM; 290,000 tested, 0.36% active; in the data active = inhibition above about 50%, passing the limit was not always enough; inconclusive = no clear call, values can overlap the other calls
Target sequence (P63279 whole entry, looked up): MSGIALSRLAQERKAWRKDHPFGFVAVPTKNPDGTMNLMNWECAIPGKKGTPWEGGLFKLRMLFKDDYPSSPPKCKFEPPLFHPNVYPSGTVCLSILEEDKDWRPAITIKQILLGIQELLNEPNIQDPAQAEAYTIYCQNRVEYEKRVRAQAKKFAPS
Starred values were filed as active, the others as inactive; ? = inconclusive; . = no result shown; ! = a repeat was not active. This is a sample that favours compounds with a hit; in the whole collection about 4.7% have one here. Unless noted, the rule behind the calls is not given here.

SMILES	Efflux pump inh	ALR H2O2 inh	PABP polyA inh	eIF4H inh	MLLE-PAM2 inh	UBC9 SUMO inh
CC/C(=N\Nc1ccc([N+](=O)[O-])cc1)c1ccccc1	0	34	126*	61	-74	-20
CC(=O)N1CC[n+]2c(-c3ccc(Cl)cc3Cl)csc21	0	52	0	-4	22	-11
CCCN(CC(=O)Nc1ccccc1C)C(=O)COC(=O)c1cnc(C)cn1	.	.	.	.	-8	.
O=C1c2sccc2-c2cccc3cccc1c23	.	.	.	.	67*	.
COC(=O)Cc1ccc(NC(=O)c2ccc3c(c2)C(=O)N(Cc2ccco2)C3=O)cc1	0	2	0	0	-2	19
CCOc1cc(/C=N\NC(=O)c2c(C)nc3ccccn23)ccc1O	0	89*	-7	-16	5	4
N#C/C(=C\c1ccc(N2CCCCC2)o1)C(=O)Nc1cccc(Br)c1	0	-6	-6	39	42	21
CS(=O)(=O)c1cccc(-c2nnc(NC(=O)C3=COCCO3)o2)c1	0	-8	.	.	-3	.
CCSC1=NCCN1C(=O)c1ccc(S(=O)(=O)N(C)C)cc1	0	2	42	0	-3	8
COc1ccc(-c2csc(NC(=S)NC(=O)/C=C/c3ccco3)n2)cc1Br	0	-1	-8	12	-14	40
O=S1(=O)NC(=NC2CCCCCC2)c2ccccc21	0	89*	8	0	10	-10
COc1ccc(N=C2S/C(=C\c3ccc(OC(C)C(=O)O)c(OC)c3)C(=O)N2CCc2c[nH]c3ccccc23)cc1 (stereo unspecified)	.	.	40*	?	-7	50
O=C(CSc1nc2nn(-c3ccccc3)c(=O)c-2c2n1CCCCC2)c1ccc(O)c(O)c1	0	92*	.	.	-62	.
Cc1cccn2cc(-c3c[nH]c4ccccc34)nc12	0	98*	-3	-13	-4	16
OCc1ccccc1CNCc1ccccc1	0	6	10	-2	3	14
CCc1c(C)sc(NC(=O)CC#N)c1C#N	0	28	87*	74*	-16	17
CN(C)c1ccc(/C=C(/NC(=O)c2ccccc2)C(=O)NCCN2CCOCC2)cc1	0	99*	-20	44	-44	-10
N/C(=N\OC(=O)COc1ccc(Br)cc1)c1cccc([N+](=O)[O-])c1	0	-1	10	-5	9	-2
COc1cc(C(C)=O)ccc1Oc1cc(NN2CCCCC2)c([N+](=O)[O-])cc1[N+](=O)[O-]	0	15	9	9	-3	-9
CCn1c(SCC(=O)c2ccc(C)cc2)nnc1-c1ccoc1C	0	67	3	1	0	6
CCN=c1scc(C)n1/N=C/c1ccc(O)c(O)c1O	0	99*	27*	82*	20	26
COc1cc2ccccc2cc1C(=O)NC(=S)Nc1cccc(C(=O)O)c1	0	30	13	-2	40*	31
Cc1ccccc1CNC(=O)C(C)Sc1ccccc1 (stereo unspecified)	.	.	.	.	5	.
O=C(CC(=O)Nc1ccccc1[N+](=O)[O-])Nc1ccccc1[N+](=O)[O-]	0	-9	-3	-4	-11	5
NC(=S)n1[nH]c(-c2ccc([N+](=O)[O-])cc2)c(N=Nc2ccc(Cl)cc2)c1=O	.	.	6.3*	?	38	64*
SMILES	Efflux pump inh	ALR H2O2 inh	PABP polyA inh	eIF4H inh	MLLE-PAM2 inh	UBC9 SUMO inh
Cc1c(Cc2ccccc2)c(=O)oc2cc(O)cc(O)c12	0	78*	-2	9	12	15
COc1ccc(S(=O)(=O)N(C(=O)C(C)C)c2ccc3oc(=O)sc3c2)cc1	0	-2	4	-7	38*	-40
COC(=O)c1ccc(C)c(NC(=O)CCCN2C(=O)CN(C)C2=O)c1	0	-1	.	.	-68	.
O=C(c1ccc(Cl)cc1)c1ccc(CN2C(=O)c3ccccc3C2=O)o1	0	2	1	-5	7	1
COc1ccc(CNC(=O)COC(=O)c2cccn2C)cc1	0	-5	.	.	-10	.
C[C@H](CO)N1C[C@H](C)[C@@H](CN(C)S(=O)(=O)c2cn(C)cn2)Oc2ccc(NC(=O)C3CCCCC3)cc2C1=O	1	.	.	.	2	.
Cc1cccc(N2CCN(C(=O)c3cn(C)c(=O)c4c3c3ccccc3n4C)CC2)c1C	0	88*	0	-3	8	-26
CC(=O)c1c(C)[nH]c(C(=O)OCC(=O)N(CC(C)C)C2CCS(=O)(=O)C2)c1C (stereo unspecified)	.	.	.	.	-8	.
O=C(O)COc1ccc(/C=N/NC(=O)c2ccc(-c3csc(Nc4ccc(Cl)cc4)n3)cc2)cc1	.	.	6	98*	6	86*
CNC[C@@H]1Oc2cc(Br)ccc2S(=O)(=O)N([C@H](C)CO)C[C@@H]1C	.	.	.	.	-1	.
COc1cc(NC(=O)CSc2c3c(nc4ccccc24)CCC3)cc(OC)c1OC	0	98*	0	2	13	-4
O=c1c(O[C@@H]2O[C@H](CO)[C@@H](O)[C@H](O)[C@H]2O)c(-c2ccc(O)c(O)c2)oc2cc(O)cc(O)c12	.	.	1	2	.	6
O=C1CCN(S(=O)(=O)c2ccc(Cl)cc2)N1	0	13	-9	-11	0	20
CCOC(=O)C1=C(O)/C(=C/c2ccc(CNC(=O)C(=O)Nc3ccc(C)cc3)o2)N=C1C	0	.	119	103*	-17	-4
COC(=O)c1cc(NC2c3ccccc3C(=O)N2Cc2ccco2)cc(C(=O)OC)c1 (stereo unspecified)	0	3	3	12	9	10
CCOC(=O)Cc1csc(NC(=O)C(NC(=O)C2CCC(C)CC2)C(C)C)n1 (stereo unspecified)	0	-20	8	1	-5	3
Cc1ccccc1N=C1NC(=O)/C(=C/c2cccn2-c2cccc(C(=O)O)c2)S1	.	.	84	98*	.	18
Cc1oc(-c2ccccc2F)nc1CS(=O)CC(=O)NCc1ccc(Cl)cc1 (stereo unspecified)	0	59	1	-3	8	3
Cn1c(=O)c2cc3c(nc2n(C)c1=O)CC(c1ccccc1)CC3=O (stereo unspecified)	0	.	12	1	14	23
Cc1cc(Cl)ccc1OCc1nc(-c2ccc(O)cc2)n[nH]1	0	98*	1	-1	-27	-3
Cc1sc2nc3ccc(NCc4ccco4)nn3c(=O)c2c1C	0	.	25	24	41*	56*
O=C(N=C1SC2CS(=O)(=O)CC2N1Cc1ccc(F)cc1)C1CCCO1 (stereo unspecified)	0	-2	-7	-15	0	21
COc1cc2c(cc1OC)C(C)N(C(=O)c1cc(Cl)nc(Cl)c1)CC2 (stereo unspecified)	0	1	5	2	7	4
CC1NC(=O)COC1c1ccccc1 (stereo unspecified)	.	.	.	.	-15	.
